Results with a measured potency or affinity are listed apart. Results filed as inconclusive are left out. Values without a mark were called inactive.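 Rule for the calls: active = fitted half-maximal concentration for viability loss no higher than twice the top valid dose, in every repeat run; inconclusive = repeat runs disagree, flat partial loss, or poor curve fit; inactive = the rest.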
Test: cytotoxicity in IOSE-T80 ovarian epithelial cells, dose response, selectivity assay for PAX8 inhibitor project, cell-based, cherry-pick (AID 687032);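 note: cells exposed to compound for 96 h before reading; 0% = neutral control wells and -100% = 2 µM mitoxantrone kill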
Conditions: CellTiterGlo ATP luminescence, 96 h; series mostly up to 35 µM; activity change, negative = viability loss: at the top concentration

SMILES	activity change, negative = viability loss
CCCCC(=O)N1CCN(c2ccc(OC)cc2[N+](=O)[O-])CC1	16%
Cc1ccc(/C=N/NC(=O)c2ccccn2)o1	2.35%
O=C(CSc1cccc[n+]1[O-])Nc1cc(S(=O)(=O)N2CCOCC2)ccc1N1CCOCC1	12.8%
Fc1ccc(CSc2ccc(-c3ccco3)nn2)cc1	5.09%
COc1ccccc1NC1=Nc2cccc3cccc1c23	6.08%
O=[N+]([O-])c1ccc2nc(SCc3cn4ccccc4n3)[nH]c2c1	11%
CCOC(=O)C1(Cc2ccc(OC)cc2)CCN(C(=O)CN2CCCCC2=O)CC1	-0.674%
CC(=O)Nc1ccc(C(=O)CSc2cc(C)c3cccc(C)c3n2)cc1	9.21%
Cc1cccc(C(=O)Oc2ccc(/C=N/NC(=O)c3ccccc3O)cc2)c1	9.88%
CC1CCN(CCOc2ccc(OCc3ccccc3)cc2)CC1	5.1%
CCN(C(=O)COC(=O)c1ccc(S(=O)(=O)N2CCCc3ccccc32)cc1)C1CCS(=O)(=O)C1 (stereo not drawn)	6.82%
O=C(/C=C/c1c(Cl)nc2ccccn12)Nc1ccc(F)cc1	4.71%
Cc1cccc(OCc2nc(-c3cccnc3)no2)c1	13.4%
COc1ccc(-c2cn(CC[C@@H]3CC[C@H](NC(=O)Cc4ccccn4)[C@@H](CO)O3)nn2)cc1	3.37%
Cc1nn(CCO)c2nc(-c3cccs3)cc(C(F)(F)F)c12	-1.44%
O=C(/C=C/c1ccco1)Nc1nc(-c2ccccc2)cs1	19.4%
COc1ccc(C2CC(c3ccc(Br)cc3)=NN2C(=S)Nc2ccccc2)cc1 (stereo not drawn)	7.52%
Cc1cc(=O)oc2ccc(OC(=O)CN3C(=O)c4cccc([N+](=O)[O-])c4C3=O)cc12	29.2%

From PubChem BioAssay
